Literature values, collected in PubChem BioAssay AID977611.
Out of some 3,900 compounds screened, about 3,900 (100%) were called active. Cut-off not given; nearly all actives show Kd up to about 4200 µM. So high a share suggests a set chosen from earlier hits. The list shows a part of the results. Starred links: 1 amine or outer side, 2 acyl side, 3 side chain; linkers in the order of their positions; H or OH if unused. Where a SMILES comes first, the peptide text is derived from it. Non-standard residues stand in square brackets, D forms with d. Residues, ends and D or L forms follow the SMILES beside them. Peptide text beside a SMILES is read from it. The star is where a group is joined. *: point of attachment. X1 = C[C@@H]1CCCN1*; Orn(CH(NH2)2) = NC(N)NCCC[C@H](N)C(=O)O; Propyl = CCC*

Assay: PubChem AID 977611
Details: PDB protein-ligand complexes, literature Kd

## CC[C@H](C)[C@H](NC(=O)[C@H](Cc1cnc[nH]1)NC(=O)[C@H](C)NC(=O)[C@H](CCC(N)=O)NC(=O)[C@@H](NC(=O)[C@H](CCCNC(N)N)NC(=O)[C@H](CC(C)C)NC(=O)[C@H](CC(C)C)NC(=O)[C@H](CO)NC(=O)[C@@H]1CCCN1C(=O)[C@@H](NC(=O)[C@H](CC(N)=O)NC(=O)[C@@H](N)CCCCN)[C@@H](C)CC)C(C)C)C(=O)N[C@@H](CCCNC(N)N)C(=O)N[C@@H](CCCCN)C(=O)N[C@@H](CCCCN)C(=O)N[C@@H](CCSC)C(=O)N[C@H](C(=O)O)C(C)C (HELM PEPTIDE1{K.N.I.P.S.L.L.[NC(N)NCCC[C@H](N[*:1])C(=O)[*:2]].V.Q.A.H.I.[NC(N)NCCC[C@H](N[*:1])C(=O)[*:2]].K.K.M.V}$$$$V2.0)
protein: MYOSIN A TAIL DOMAIN INTERACTING PROTEIN, PDB entry 4aom
  Kd: 0.085 µM (active)

## NC(=O)CC[C@H](NC(=O)CCc1ccc(-c2cc(-c3ccccc3)cs2)cc1)C(=O)N[C@@H](CCC(=O)O)C(N)=O
protein: Macrophage metalloelastase, PDB entry 3tsk
  Kd: 0.067 µM (active)

## CCC(CC)Nc1cc(C)nc(Oc2c(C)cc(C)cc2C)c1C
protein: Corticotropin-releasing factor receptor 1, T4-Lysozyme chimeric construct, PDB entry 4k5y
  Kd: 0.0067 µM (active)

## C=C/C(C)=C/[C@@]1(C)SC(=O)/C(=C(\O)C(F)(F)F)C1=O
protein: 3-OXOACYL-[ACYL-CARRIER-PROTEIN] SYNTHASE 1, PDB entry 4c73
  Kd: 12.1 µM (active)

## C=C/C(C)=C\[C@@]1(C)SC(=O)C(C(C)=O)=C1O
protein: 3-OXOACYL-[ACYL-CARRIER-PROTEIN] SYNTHASE 1, PDB entry 4c6u
  Kd: 25.6 µM (active)
protein: 3-OXOACYL-[ACYL-CARRIER-PROTEIN] SYNTHASE 1, PDB entry 4c6v
  Kd: 25.6 µM (active)

## CNc1nc2c(CC[C@H]3O[C@@H](OC)[C@H](O)[C@@H]3O)c3nc(N)[nH]c(=O)c3cc2[nH]1
protein: tRNA guanine transglycosylase (TGT), PDB entry 4leq
  Kd: 0.288 µM (active)

## CNc1nc2c(CC[C@H]3O[C@@H](OC)[C@H](OC)[C@@H]3O)c3nc(N)[nH]c(=O)c3cc2[nH]1
protein: tRNA guanine transglycosylase (TGT), PDB entry 4lbu
  Kd: 0.276 µM (active)

## O=C(O)c1ccc2nsnc2c1
protein: Pantothenate synthetase (T2A, E77G mutation), PDB entry 4ddm
  Kd: 3500 µM (active)

## COc1ccc([C@H]2OC[C@H](C)[C@@H]([C@@H](C)[C@@H](OC)[C@@H](C)CCC(=O)[C@H](C)[C@@H](C/C=C/N(C)C=O)OC)O2)cc1
protein: Actin, alpha skeletal muscle, PDB entry 4k43
  Kd: 0.132 µM (active)

## CC(C)C[C@H](NC(=O)[C@H](Cc1ccc(O)cc1)NC(=O)[C@H](CCC(=O)O)NC(=O)[C@H](CCC(=O)O)NC(=O)[C@H](Cc1c[nH]c2ccccc12)NC(=O)[C@H](CO)NC(=O)[C@@H](NC(=O)[C@H](Cc1ccccc1)NC(=O)[C@@H](NC(=O)[C@@H](N[C@@H](C)O)[C@@H](C)O)C(C)C)[C@@H](C)O)C(=O)N[C@@H](CC(=O)O)C(=O)N[C@@H](Cc1c[nH]c2ccccc12)C(=O)N[C@H](C(N)=O)C(C)C (H-[X1]VFTSWEEYLDWV-NH2)
protein: Proprotein convertase subtilisin/kexin type 9, PDB entry 4nmx
  Kd: 0.66 µM (active)

## CC[C@H](C)[C@H](NC(=O)CNC(=O)[C@H](CCC(=O)O)NC(=O)[C@@H](N)CCC(=O)O)C(=O)N[C@@H](Cc1c[nH]c2ccccc12)C(=O)N[C@@H](C)C(=O)O (H-EEGIWA-OH)
protein: RIM1? PDZ Domain, PDB entry 1zub
  Kd: 0.27 µM (active)

## H-DDYLWGLEAGEGISDLFD-OH
protein: retinoblastoma (Rb), PDB entry 1n4m
  Kd: 0.19 µM (active)

## CC1(C)Nc2nc(N)[nH]c(=O)c2N=C1C(=O)NCC(=O)NCCS(=O)(=O)C[C@H]1O[C@@H](n2cnc3c(N)ncnc32)[C@H](O)[C@@H]1O
protein: 2-amino-4-hydroxy-6-hydroxymethyldihydropteridine pyrophosphokinase/dihydropteroate synthase HPPK-DHPS, PDB entry 4pzv
  Kd: 2 µM (active)

## CC(=O)N[C@H](C(=O)N1CCC[C@H]1C(=O)N1CCC[C@H]1C(=O)N1CCC[C@H]1C(=O)N[C@H](C(=O)N1CCC[C@H]1C(=O)N1CCC[C@H]1C(=O)N[C@@H](CCCNC(N)N)C(=O)N[C@@H](CCCNC(N)N)C(=O)N[C@@H](CCCNC(N)N)C(N)=O)C(C)C)C(C)C
protein: Grb2(N-terminal SH3 domain), PDB entry 3gbq
  Kd: 3.5 µM (active)

## H-VPPPVPPPPS-OH
protein: Ponsin, PDB entry 2o9v
  Kd: 288 µM (active)

## CCCOC[C@H](NC(=O)[C@@H](NC(=O)[C@@H]1CCCN1C(=O)[C@@H](NC(=O)[C@@H](NC(C)=O)C(C)C)[C@@H](C)O)C(C)C)C(=O)N[C@H](C(=O)N[C@@H](C)C(N)=O)[C@@H](C)O (Ac-VTPVS(Propyl)TA-NH2)
protein: UDP-N-ACETYLGLUCOSAMINE--PEPTIDE N-ACETYLGLUCOSAMINYLTRANSFERASE 110 KDA SUBUNIT, PDB entry 4cdr
  Kd: 7.9 µM (active)

## C[C@H](N)C(=O)N1CCC[C@H]1C(=O)N1CCC[C@H]1C(=O)N[C@@H](CO)C(=O)N[C@@H](CC(N)=O)C(=O)N1CCC[C@H]1C(=O)N1CCC[C@H]1C(=O)N1CCC[C@H]1C(=O)N[C@@H](CCCNC(N)N)C(=O)N1CCC[C@H]1C(=O)N1CCC[C@H]1C (H-APPSNPPP[Orn(CH(NH2)2)]P-X1)
protein: tandem SH3domains of p47phox, PDB entry 1ov3
  Kd: 0.19 µM (active)

## H-GTCVAARTRPVLSY-OH
protein: WD REPEAT-CONTAINING PROTEIN 5, WDR5, PDB entry 4cy1
  Kd: 0.181 µM (active)

## H-GGRRPYIL-OH
protein: Neurotensin Receptor 1 Mutant TM86V Delta-IC3A, PDB entry 3zev
  Kd: 0.0023 µM (active)

## CNC(=O)C[C@@H]1NC(=O)c2csc(n2)-c2ccc(-c3nc(N(CCCCC(=O)O)C(=O)OC4CCC(C(=O)O)CC4)cs3)nc2-c2csc(n2)-c2csc(n2)[C@H]([C@@H](O)c2ccccc2)NC(=O)CNC(=O)c2nc(sc2COC)[C@H](C(C)C)NC(=O)c2nc1sc2C (stereo partly specified)
protein: E. coli K-12 Elongation factor Tu 1, PDB entry 3u2q
  Kd: 0.006 µM (active)

## NCc1csc2ccc(Br)cc12
protein: CATIONIC TRYPSIN, PDB entry 4abf
  Kd: 24 µM (active)

## NCc1csc2ccccc12
protein: CATIONIC TRYPSIN, PDB entry 4abb
  Kd: 31 µM (active)

## CO[C@H]1O[C@H](CNS(=O)(=O)c2c(C)cc(C)cc2C)[C@@H](O)[C@H](O)[C@@H]1O
protein: FUCOSE-BINDING LECTIN PA-IIL, PDB entry 3zdv
  Kd: 3.3 µM (active)

## NC(=O)C[C@H](NC(=O)CNC(=O)CNC(=O)[C@H](CCCNC(N)N)NC(=O)CNC(=O)CNC(=O)CNC(=O)CNC(=O)[C@@H](N)CO)C(=O)NCC(=O)NCC(=O)NCC(=O)NCC(=O)NCC(=O)NCC(=O)O (H-SGGGG[Orn(CH(NH2)2)]GGNGGGGGG-OH)
protein: Outer membrane porin 1a (Ia;b;F)(OmpF), PDB entry 3o0e
  Kd: 1.8 µM (active)

## H-SGRGK(Ac)G-OH
protein: ATPase family AAA domain-containing protein 2 ATAD2A bromodomain, PDB entry 4tt2
  Kd: 22 µM (active)

## O=c1[nH]cnc2cc3nc(NCCN4CCOCC4)[nH]c3cc12
protein: Queuine tRNA-ribosyltransferase TGT, PDB entry 4q4r
  Kd: 0.369 µM (active)

## CNc1nc2cc3nc(N)[nH]c(=O)c3cc2[nH]1
protein: Queuine tRNA-ribosyltransferase TGT, PDB entry 4q4s
  Kd: 0.112 µM (active)

## Nc1nc2cc3nc(NCCN4CCCCC4)[nH]c3cc2c(=O)[nH]1
protein: Queuine tRNA-ribosyltransferase TGT, PDB entry 4q4o
  Kd: 0.0343 µM (active)

## O=c1[nH]cnc2cc3nc(NCCN4CCCCC4)[nH]c3cc12
protein: Queuine tRNA-ribosyltransferase TGT, PDB entry 4q4p
  Kd: 0.407 µM (active)

## O=c1[nH]cnc2cc3nc(NCc4cccs4)[nH]c3cc12
protein: Queuine tRNA-ribosyltransferase TGT, PDB entry 4q4q
  Kd: 1.64 µM (active)
